{"source": "PubChem BioAssay (EPA / NIEHS)", "note": "Inconclusive results are not listed. Activity calls are given as the source filed them. The calls were made as follows, unless noted: active = hit-call score of the fitted dose curve at least 0.9, where 1 is the maximum; inconclusive = response in the unintended direction; inactive = score below 0.9."}
{"system": "not listed separately", "test": "ATG_M_32_TRANS: Attagene TRANS-FACTORIAL HepG2 Assay for M32 Transcription Factor (Internal Marker) (AID 2282984);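 also: transcript level of a background control reporter unit measured by RT-PCR and capillary electrophoresis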", "conditions": "HepG2 Attagene TRANS M32 internal marker reporter", "how_it_was_run": "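After 24 h dosing of transfected HepG2 cells, total RNA was reverse-transcribed, reporter sequences PCR-amplified, 6-FAM labelled by primer extension and HpaI-digested before capillary electrophoresis. Signal increase over DMSO was fitted.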"}
{"smiles": "CN1CN(C)CN(C)C1", "outcome": "inactive"}
{"smiles": "C=CC(=O)OCC(F)(F)C(F)(F)C(F)(F)C(F)(F)C(F)(F)C(F)(F)C(F)(F)C(F)F", "outcome": "inactive"}
{"smiles": "C[Si](Cl)(Cl)CCC(F)(F)C(F)(F)C(F)(F)C(F)(F)C(F)(F)C(F)(F)F", "outcome": "inactive"}
{"smiles": "CCC(=O)OC(C)c1ccccc1", "note": "(centres undefined)", "outcome": "inactive"}
{"smiles": "CCCCCCCCCCCCCCCCC", "outcome": "inactive"}
{"smiles": "FC(F)(F)C(F)(F)C(F)(F)CC1CO1", "note": "(centres undefined)", "outcome": "inactive"}
{"smiles": "CCCCCCCC/C=C\\CCCCCCCC(=O)OCC(O)CO", "note": "(centres undefined)", "outcome": "inactive"}
{"smiles": "C=C(C)CCCC", "outcome": "inactive"}
{"smiles": "OCCCC(F)(F)C(F)(F)C(F)(F)C(F)(F)C(F)(F)C(F)(F)C(F)(F)C(F)(F)F", "outcome": "inactive"}
{"smiles": "CNS(=O)(=O)C(F)(F)C(F)(F)C(F)(F)C(F)(F)C(F)(F)C(F)(F)C(F)(F)C(F)(F)F", "outcome": "inactive"}
{"smiles": "CCOC(C=C(C)CCC=C(C)C)OCC", "outcome": "inactive"}
{"smiles": "CCCCCCCC/C=C\\CCCCCCCC(=O)N(C)CC(=O)O", "outcome": "inactive"}
{"smiles": "O=C1c2ccccc2C(=O)c2c(Cl)cccc21", "outcome": "inactive"}
{"smiles": "O=C(O)CCC(F)(F)C(F)(F)C(F)(F)F", "outcome": "inactive"}
{"smiles": "CC(C)CC=C(C=O)c1ccccc1", "outcome": "inactive"}
{"smiles": "O=C(Cl)C(F)(F)C(F)(F)C(F)(F)C(F)(F)C(F)(F)C(F)(F)F", "outcome": "inactive"}
{"smiles": "CCOC(=O)CCC(C)=O", "outcome": "inactive"}
{"smiles": "CCC(C)CO", "note": "(centres undefined)", "outcome": "inactive"}
{"smiles": "OCCCCl", "outcome": "inactive"}
{"smiles": "Nc1c(Br)cc([N+](=O)[O-])cc1Br", "outcome": "inactive"}
{"smiles": "CCCCCCCCCCCCCC[P+](CCCC)(CCCC)CCCC", "outcome": "inactive"}
{"smiles": "Oc1ccc2c(c1)CCC2", "outcome": "inactive"}
{"smiles": "CO[Si](C)(CCC(F)(F)C(F)(F)C(F)(F)C(F)(F)C(F)(F)C(F)(F)F)OC", "outcome": "inactive"}
{"smiles": "O=S(=O)(OCC(F)(F)F)C(F)(F)C(F)(F)C(F)(F)C(F)(F)F", "outcome": "inactive"}
{"smiles": "Cc1ccc(O)c(-n2nc3ccccc3n2)c1", "outcome": "inactive"}
{"smiles": "CCCCOC(=O)C(C)O", "note": "(centres undefined)", "outcome": "inactive"}
{"smiles": "CCN(CC)c1ccc(N=Nc2ccccc2)cc1", "outcome": "inactive"}
{"biological_target": "Nuclear receptor subfamily 4 group A member 2 (Homo sapiens) (UniProt P43354)", "sequence (P43354 whole entry, looked up, the tested form may be a part)": "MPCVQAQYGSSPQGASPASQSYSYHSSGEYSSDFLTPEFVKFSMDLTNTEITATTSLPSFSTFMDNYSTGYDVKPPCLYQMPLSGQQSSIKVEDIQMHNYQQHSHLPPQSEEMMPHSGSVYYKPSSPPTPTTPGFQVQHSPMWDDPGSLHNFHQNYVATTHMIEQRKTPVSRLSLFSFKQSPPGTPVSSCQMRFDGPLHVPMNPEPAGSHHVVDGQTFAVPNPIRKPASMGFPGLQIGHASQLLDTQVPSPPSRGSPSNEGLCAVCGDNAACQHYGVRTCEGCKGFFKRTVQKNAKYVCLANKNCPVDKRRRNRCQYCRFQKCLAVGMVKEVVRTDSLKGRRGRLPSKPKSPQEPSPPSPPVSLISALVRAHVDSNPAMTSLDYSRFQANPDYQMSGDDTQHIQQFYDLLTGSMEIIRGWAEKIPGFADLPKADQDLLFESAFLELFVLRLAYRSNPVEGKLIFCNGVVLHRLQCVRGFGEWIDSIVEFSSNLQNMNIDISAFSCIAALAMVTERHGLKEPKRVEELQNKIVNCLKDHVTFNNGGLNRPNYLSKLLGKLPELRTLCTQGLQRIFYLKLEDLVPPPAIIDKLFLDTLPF", "test": "ATG_NURR1_TRANS: Attagene TRANS-FACTORIAL HepG2 Assay for human Nuclear Receptor Related Protein 1 (NURR1) (AID 2282985)", "conditions": "HepG2 Attagene TRANS reporter, mRNA readout", "how_it_was_run": "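Chimeric NR-Gal4 fusion activity measured in HepG2 after 24 h treatment. Reporter transcripts detected by RT-PCR and capillary electrophoresis fluorescence; positive-direction curve fitting against DMSO.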"}
{"smiles": "CN1CN(C)CN(C)C1", "outcome": "inactive"}
{"smiles": "Cc1ccc2c(c1)OCC(=O)CO2", "outcome": "inactive"}
{"smiles": "C=CC(=O)OCC(F)(F)C(F)(F)C(F)(F)C(F)(F)C(F)(F)C(F)(F)C(F)(F)C(F)F", "outcome": "inactive"}
{"smiles": "C[Si](Cl)(Cl)CCC(F)(F)C(F)(F)C(F)(F)C(F)(F)C(F)(F)C(F)(F)F", "outcome": "inactive"}
{"smiles": "CCC(=O)OC(C)c1ccccc1", "note": "(centres undefined)", "outcome": "inactive"}
{"smiles": "FC(F)(F)C(F)(F)C(F)(F)CC1CO1", "note": "(centres undefined)", "outcome": "inactive"}
{"smiles": "CCCCCCCC/C=C\\CCCCCCCC(=O)OCC(O)CO", "note": "(centres undefined)", "outcome": "inactive"}
{"smiles": "OCCCC(F)(F)C(F)(F)C(F)(F)C(F)(F)C(F)(F)C(F)(F)C(F)(F)C(F)(F)F", "AC50": "7.38 µM (active)"}
{"smiles": "CNS(=O)(=O)C(F)(F)C(F)(F)C(F)(F)C(F)(F)C(F)(F)C(F)(F)C(F)(F)C(F)(F)F", "outcome": "inactive"}
{"smiles": "CCOC(C=C(C)CCC=C(C)C)OCC", "outcome": "inactive"}
{"smiles": "O=C1c2ccccc2C(=O)c2c(Cl)cccc21", "outcome": "inactive"}
{"smiles": "O=C(O)CCC(F)(F)C(F)(F)C(F)(F)F", "outcome": "inactive"}
{"smiles": "CC(C)CC=C(C=O)c1ccccc1", "outcome": "inactive"}
{"smiles": "O=C(Cl)C(F)(F)C(F)(F)C(F)(F)C(F)(F)C(F)(F)C(F)(F)F", "outcome": "inactive"}
{"smiles": "OCC(O)CC(F)(F)C(F)(F)C(F)(F)C(F)(F)C(F)(F)C(F)(F)C(F)(F)C(F)(F)F", "note": "(centres undefined)", "outcome": "inactive"}
{"smiles": "CCC(C)CO", "note": "(centres undefined)", "outcome": "inactive"}
{"smiles": "NC(=O)C(F)(F)C(F)(F)C(F)(F)F", "outcome": "inactive"}
{"smiles": "OCCCCl", "outcome": "inactive"}
{"smiles": "Cc1ccc([N+](=O)[O-])c(C)c1", "outcome": "inactive"}
{"smiles": "CCOC(=O)CC(=O)C(F)(F)C(F)(F)F", "outcome": "inactive"}
{"smiles": "CN(C)C(C)(C)CO", "outcome": "inactive"}
{"smiles": "C=CC(=O)OCC(F)(F)C(F)(F)C(F)(F)COC(=O)C=C", "outcome": "inactive"}
{"smiles": "O=S(=O)(OCC(F)(F)F)C(F)(F)C(F)(F)C(F)(F)C(F)(F)F", "AC50": "65.2 µM (active)"}
{"smiles": "O=C(O)C(F)(F)C(F)(F)C(F)(F)OC(F)(F)F", "outcome": "inactive"}
{"smiles": "CCN(CC)c1ccc(N=Nc2ccccc2)cc1", "outcome": "inactive"}
{"biological_target": "Transcriptional activator Myb (Homo sapiens) (UniProt P10242)", "sequence (P10242 whole entry, looked up)": "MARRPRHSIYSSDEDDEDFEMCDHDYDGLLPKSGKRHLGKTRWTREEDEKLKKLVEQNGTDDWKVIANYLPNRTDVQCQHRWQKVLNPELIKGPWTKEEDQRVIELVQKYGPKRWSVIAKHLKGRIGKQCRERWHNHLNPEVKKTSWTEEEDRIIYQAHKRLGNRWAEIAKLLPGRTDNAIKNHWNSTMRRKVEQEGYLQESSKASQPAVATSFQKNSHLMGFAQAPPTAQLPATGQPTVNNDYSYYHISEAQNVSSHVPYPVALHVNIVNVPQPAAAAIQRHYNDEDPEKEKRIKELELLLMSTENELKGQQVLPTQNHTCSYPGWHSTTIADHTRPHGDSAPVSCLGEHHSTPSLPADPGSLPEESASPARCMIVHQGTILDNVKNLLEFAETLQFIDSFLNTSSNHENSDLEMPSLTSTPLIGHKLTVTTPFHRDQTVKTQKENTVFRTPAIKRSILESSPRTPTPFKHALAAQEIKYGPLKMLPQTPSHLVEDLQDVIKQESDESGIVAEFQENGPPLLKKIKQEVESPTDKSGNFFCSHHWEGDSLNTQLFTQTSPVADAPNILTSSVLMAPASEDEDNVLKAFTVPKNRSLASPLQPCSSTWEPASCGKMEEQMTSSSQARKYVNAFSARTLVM", "test": "ATG_Myb_CIS: Attagene CIS-FACTORIAL HepG2 Assay for human Myeloblastosis (Myb) Proto-Oncogene Transcription Factor (AID 2282986; active = hit-call score of the fitted dose curve at least 0.9, where 1 is the maximum; inactive = score below 0.9)", "conditions": "HepG2 Attagene CIS-FACTORIAL Myb reporter transcription; actives raise or lower the signal", "how_it_was_run": "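Transiently transfected HepG2 cells carrying a multiplexed cis-promoter reporter set report endogenous Myb activity after 24 h compound exposure. Reporter mRNA is read by RT-PCR with capillary electrophoresis of fluorescent products, fitted bidirectionally against DMSO.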"}
{"smiles": "CN1CN(C)CN(C)C1", "outcome": "inactive"}
{"smiles": "Cc1ccc2c(c1)OCC(=O)CO2", "outcome": "inactive"}
{"smiles": "C=CC(=O)OCC(F)(F)C(F)(F)C(F)(F)C(F)(F)C(F)(F)C(F)(F)C(F)(F)C(F)F", "outcome": "inactive"}
{"smiles": "C[Si](Cl)(Cl)CCC(F)(F)C(F)(F)C(F)(F)C(F)(F)C(F)(F)C(F)(F)F", "outcome": "inactive"}
{"smiles": "CSc1ccc(O)cc1C", "outcome": "inactive"}
{"smiles": "CCC(=O)OC(C)c1ccccc1", "note": "(centres undefined)", "outcome": "inactive"}
{"smiles": "CCCCCCCCCCCCCCCCC", "outcome": "inactive"}
{"smiles": "FC(F)(F)C(F)(F)C(F)(F)CC1CO1", "note": "(centres undefined)", "outcome": "inactive"}
{"smiles": "CCCCCCCC/C=C\\CCCCCCCC(=O)OCC(O)CO", "note": "(centres undefined)", "outcome": "inactive"}
{"smiles": "C=C(C)CCCC", "outcome": "inactive"}
{"smiles": "OCCCC(F)(F)C(F)(F)C(F)(F)C(F)(F)C(F)(F)C(F)(F)C(F)(F)C(F)(F)F", "outcome": "inactive"}
{"smiles": "CNS(=O)(=O)C(F)(F)C(F)(F)C(F)(F)C(F)(F)C(F)(F)C(F)(F)C(F)(F)C(F)(F)F", "outcome": "inactive"}
{"smiles": "CCOC(C=C(C)CCC=C(C)C)OCC", "outcome": "inactive"}
{"smiles": "CCCCCCCC/C=C\\CCCCCCCC(=O)N(C)CC(=O)O", "outcome": "inactive"}
{"smiles": "O=C1c2ccccc2C(=O)c2c(Cl)cccc21", "outcome": "inactive"}
{"smiles": "O=C(O)CCC(F)(F)C(F)(F)C(F)(F)F", "outcome": "inactive"}
{"smiles": "CC(C)CC=C(C=O)c1ccccc1", "outcome": "inactive"}
{"smiles": "O=C(Cl)C(F)(F)C(F)(F)C(F)(F)C(F)(F)C(F)(F)C(F)(F)F", "outcome": "inactive"}
{"smiles": "OCC(O)CC(F)(F)C(F)(F)C(F)(F)C(F)(F)C(F)(F)C(F)(F)C(F)(F)C(F)(F)F", "note": "(centres undefined)", "outcome": "inactive"}
{"smiles": "CCOC(=O)CCC(C)=O", "outcome": "inactive"}
{"smiles": "CCC(C)CO", "note": "(centres undefined)", "outcome": "inactive"}
{"smiles": "NC(=O)C(F)(F)C(F)(F)C(F)(F)F", "outcome": "inactive"}
{"smiles": "OCCCCl", "outcome": "inactive"}
{"smiles": "Nc1c(Br)cc([N+](=O)[O-])cc1Br", "outcome": "inactive"}
{"smiles": "CCCCCCCCCCCCCC[P+](CCCC)(CCCC)CCCC", "outcome": "inactive"}
{"smiles": "Cc1ccc([N+](=O)[O-])c(C)c1", "outcome": "inactive"}
{"smiles": "Oc1ccc2c(c1)CCC2", "outcome": "inactive"}
{"smiles": "CCOC(=O)CC(=O)C(F)(F)C(F)(F)F", "outcome": "inactive"}
{"smiles": "CN(C)C(C)(C)CO", "outcome": "inactive"}
{"smiles": "C=CC(=O)OCC(F)(F)C(F)(F)C(F)(F)COC(=O)C=C", "outcome": "inactive"}
{"smiles": "CO[Si](C)(CCC(F)(F)C(F)(F)C(F)(F)C(F)(F)C(F)(F)C(F)(F)F)OC", "outcome": "inactive"}
{"smiles": "O=S(=O)(OCC(F)(F)F)C(F)(F)C(F)(F)C(F)(F)C(F)(F)F", "outcome": "inactive"}
{"smiles": "O=C(O)C(F)(F)C(F)(F)C(F)(F)OC(F)(F)F", "outcome": "inactive"}
{"smiles": "CCOC(=O)C1CC(=O)C(=C(O)C2CC2)C(=O)C1", "note": "(centres undefined)", "outcome": "inactive"}
{"smiles": "Cc1ccc(O)c(-n2nc3ccccc3n2)c1", "outcome": "inactive"}
{"smiles": "CCCCOC(=O)C(C)O", "note": "(centres undefined)", "outcome": "inactive"}
{"smiles": "CCN(CC)c1ccc(N=Nc2ccccc2)cc1", "outcome": "inactive"}
